The values below come from PubChem BioAssay AID652145 (The Scripps Research Institute Molecular Screening Center, 2013).

This is one part of the list. Values without a mark were called inactive. Activity calls are given as the source filed them. How the calls were made is not given here.

The assay is described as follows: GDH-TPI coupling enzyme inhibitors, dose response, artefact control for M. tuberculosis FBA inhibitor project, biochemical, fluorescence, IC50 (AID 652145). Particulars: GDH-TPI coupled enzyme assay, artifact counterscreen.
For `Cn1cccc1-c1nc2ccccc2n1C`, the IC50 was 5.56 µM (active). In the case of `CC(=O)N1C(=O)/C(=C2\SC(=S)N(NC(=O)c3ccc(O)cc3)C2=O)c2ccccc21`, the IC50 is above 10 µM. As for `CCOc1c2ccc(C(=O)NC3CCCc4ccccc43)cc2nn1CC` (centres undefined), the IC50 is 1.79 µM (active). The figure for `CC(=O)N1CCN(C(=O)c2cc(-c3ccc(Cl)s3)nc3ccccc23)CC1` is 2.27 µM (active); for `O=C1C(=O)N(c2ccccc2)C(c2ccccc2)C1c1ccccc1` (centres undefined) it is above 10 µM. Regarding `COc1ccc2oc(=O)c(C(=O)NCc3ccccn3)cc2c1`, the IC50 is 1.9 µM (active). The figure for `CCCNC(=O)c1c(N)n(-c2ccc(S(N)(=O)=O)cc2)c2nc3ccccc3nc12` is 2.08 µM (active); for `O=C(NCc1cccc(Cl)c1)C1=CC=CN2CCS(=O)(=O)N=C12` it is 4.94 µM (active); for `N#Cc1c(N2CCCCC2)nc(N)c2c(N)nc(SCC(=O)O)cc12` it is above 10 µM.
